In PubChem BioAssay AID652192 (Johns Hopkins Ion Channel Center, 2013):
Measured potencies and affinities stand elsewhere.

biological target: Potassium voltage-gated channel subfamily KQT member 2 (Rattus norvegicus) (UniProt O88943); assay: block of rat KCNQ2 potassium channel – cell-based, FluxOR thallium flux, concentration-response, selectivity assay for TASK1 inhibitor project, SAR follow-up (AID 652192); conditions: KCNQ2 cell line, FluxOR thallium flux fluorescence; series mostly up to 30 µM; flux ratio, lower = inhibition: at the top concentration
Sequence (O88943 whole entry, looked up): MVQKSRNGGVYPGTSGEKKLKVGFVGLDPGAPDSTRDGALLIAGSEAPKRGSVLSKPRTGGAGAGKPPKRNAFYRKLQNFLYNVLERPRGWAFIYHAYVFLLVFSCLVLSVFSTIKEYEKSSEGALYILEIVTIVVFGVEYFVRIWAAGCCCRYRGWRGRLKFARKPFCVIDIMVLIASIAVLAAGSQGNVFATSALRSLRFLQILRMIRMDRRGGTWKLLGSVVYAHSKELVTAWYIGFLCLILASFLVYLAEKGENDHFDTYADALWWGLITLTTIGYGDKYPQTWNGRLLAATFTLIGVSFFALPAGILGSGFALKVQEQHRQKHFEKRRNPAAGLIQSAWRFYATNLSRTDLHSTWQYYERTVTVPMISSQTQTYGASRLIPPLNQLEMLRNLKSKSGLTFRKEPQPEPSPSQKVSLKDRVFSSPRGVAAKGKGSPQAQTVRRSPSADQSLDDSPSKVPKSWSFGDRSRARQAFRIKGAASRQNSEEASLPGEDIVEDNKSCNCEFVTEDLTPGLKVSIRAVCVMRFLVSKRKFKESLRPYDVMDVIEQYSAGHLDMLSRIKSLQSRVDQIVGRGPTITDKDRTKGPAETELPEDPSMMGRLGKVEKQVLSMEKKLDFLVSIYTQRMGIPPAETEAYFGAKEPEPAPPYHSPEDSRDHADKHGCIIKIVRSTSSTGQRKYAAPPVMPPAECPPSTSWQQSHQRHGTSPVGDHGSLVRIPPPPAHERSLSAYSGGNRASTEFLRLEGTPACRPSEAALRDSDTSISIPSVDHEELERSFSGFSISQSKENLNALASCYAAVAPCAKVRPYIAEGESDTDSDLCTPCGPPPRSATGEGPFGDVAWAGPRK

Flux ratio, lower = inhibition, inactive:
Cc1cccc(C(=O)Nc2cccc(NC(=O)c3cccc(F)c3)c2)c1 0.405, O=C(Nc1cccc(NC(=O)c2cccnc2)c1)c1ccccc1 0.219, CCOc1ccccc1NC(=O)c1cccc(NC(=O)C2CCCCC2)c1 0.19, Cc1cccc(C(=O)Nc2cccc(NC(=O)c3ccccc3OCC(C)C)c2)c1 0.148, O=C(Nc1cccc(NC(=O)c2ccccc2C(F)(F)F)c1)c1ccccc1 0.219, COc1c(F)cccc1C(=O)Nc1cccc(NC(=O)c2cccc(C)c2)c1 0.365, Cc1cccc(C(=O)Nc2cccc(NC(=O)c3ccc(Cl)cc3)c2)c1 0.192, CCOc1ccccc1NC(=O)c1cccc(NC(=O)c2ccc(C(F)(F)F)cc2)c1 0.195, COc1ccccc1C(=O)Nc1cccc(NC(=O)c2ccccc2OC(F)(F)F)c1 0.183, COc1ccccc1C(=O)Nc1cccc(NC(=O)c2cccc(C)c2)c1 0.189, CCOc1ccccc1NC(=O)c1cccc(NC(=O)CC2CCCC2)c1 0.159, COc1cccc(C(=O)Nc2cccc(NC(=O)c3cccc(C)c3)c2)c1 0.169, CCOc1ccccc1NC(=O)c1cccc(NC(=O)c2cccc(C)c2)c1 0.177, O=C(Nc1cccc(NC(=O)c2ccc(F)cc2)c1)c1ccccc1 0.186, O=C(Nc1cccc(NC(=O)C2CCCCC2)c1)c1ccccc1 0.215, Cc1cccc(C(=O)Nc2cccc(NC(=O)c3cccc(C)c3)c2)c1 0.203, CCOc1ccccc1NC(=O)c1cccc(NC(=O)c2ccccc2OC)c1 0.179, COc1ccccc1C(=O)Nc1cccc(NC(=O)c2cccc3ccccc23)c1 0.22, Cc1cccc(C(=O)Nc2cccc(NC(=O)c3ccc(C(C)(C)C)cc3)c2)c1 0.245, O=C(Nc1cccc(NC(=O)c2ccccc2Cl)c1)c1ccccc1 0.169, O=C(Nc1cccc(NC(=O)c2ccc(Cl)cc2)c1)c1ccccc1 0.153, CCOc1ccccc1NC(=O)c1cccc(NC(=O)C2CCOC2)c1 (stereo not drawn) 0.201, COc1ccc(CC(=O)NCc2ccccc2-c2ccccc2C(=O)NCc2ccc(F)cc2F)cc1 0.098, CC(C)(C)c1ccc(C(=O)Nc2cccc(NC(=O)c3ccccc3)c2)cc1 0.169, Cc1cccc(C(=O)Nc2cccc(NC(=O)c3cccc(C(F)(F)F)c3)c2)c1 0.155, COc1ccc(C(=O)Nc2cccc(NC(=O)c3ccccc3)c2)cc1 0.151, CCOc1ccccc1NC(=O)c1cccc(NC(=O)c2ccccc2C)c1 0.159, CCOc1ccccc1C(=O)Nc1cccc(NC(=O)c2ccccc2C(F)(F)F)c1 0.177, O=C(Nc1cccc(NC(=O)c2cccc(F)c2)c1)c1ccccc1 0.2, CCOc1ccccc1NC(=O)c1cccc(NC(=O)C2CCCO2)c1 (stereo not drawn) 0.195, COc1ccc(F)cc1C(=O)Nc1cccc(NC(=O)c2cccc(C)c2)c1 0.39, CCOc1ccccc1NC(=O)c1cccc(NC(=O)c2cccc(OC)c2)c1 0.172, Cc1cccc(C(=O)Nc2cccc(NC(=O)c3ccccc3C(F)(F)F)c2)c1 0.155
